The whole screen tested about 310,000 compounds, of which about 410 (0.13%) were called active. Not shown: some 2% with an inconclusive outcome. No rule for the calls is given here. Only a sample is shown. Potency and affinity values are given separately.
Test: inhibition of RSV-induced cytopathic effect – HEp-2 cells, primary 10 µM value included (AID 2391)
Settings: at 10 µM, hits give high values

CPE inhibition, inactive:
NC(=O)c1ccsc1NC(=O)COC(=O)c1nc(Cl)ccc1Cl -1.24%
c1ccc2[nH]c(CN3CCCCCC3)nc2c1 0.95%
c1ccc(N2CCN(c3nc4ccccc4[nH]3)CC2)nc1 -2.6%
Oc1ccc(N2CCN(Cc3nc4ccccc4[nH]3)CC2)cc1 13.2%
COc1ccccc1N1CCN(Cc2nc3ccccc3[nH]2)CC1 1.74%
COC(CNS(=O)(=O)c1cccc2nonc12)OC 3.28%
CCN(CC(=O)Nc1c(F)cccc1F)C(=O)c1ccc(N2CCCCC2)c([N+](=O)[O-])c1 5.38%
Cc1csc(NC(=O)c2ccc[nH]c2=O)n1 0.61%
COc1ccc(OCCOC(=O)C(C)NS(=O)(=O)c2ccc(NC(C)=O)cc2)cc1 (stereo unspecified) 0.13%
CCOC(=O)N1CCN(CC(=O)Nc2nc3ccc(OC)cc3s2)CC1 10.2%
O=c1c2ccccc2nc(SCc2ccc([N+](=O)[O-])cc2)n1CCCO 4.2%
CCC(Sc1nc2ccccc2c2nc3ccccc3n12)C(=O)NCc1ccco1 (stereo unspecified) -0.18%
Cn1c(SCC#N)nc2ccccc2c1=O 2.04%
O=C(CSc1nc2ccccc2n1CC(=O)NCc1ccccc1)NCc1ccco1 -0.09%
CCn1c(SCC#N)nc2ccccc2c1=O 1.07%
Cc1cccc(C(=O)O/N=C/c2c(N3CCOCC3)n(C)c3ccccc23)c1 -0.89%
COC(=O)Cc1c(C)c2ccc(OC3CCCCC3=O)cc2oc1=O (stereo unspecified) 6.9%
CN(C)c1ccc(NC(=O)CSc2nc(C3CC3)nc3ccccc23)cc1 3.13%
CCC(C)NC(=O)c1nc2c(nnn2Cc2ccccc2Cl)c(=O)[nH]1 (stereo unspecified) 1.33%
CC1C2C(C)N(C)C(=O)N(C)C2N(C)C(=O)N1C (stereo unspecified) 2.07%
CCOc1ccc2nc(NC(=O)C(NS(=O)(=O)c3cccs3)C(C)C)sc2c1 (stereo unspecified) 19.6%
CCCC(=O)Nc1nc2ccc(OCC)cc2s1 2.67%
CCOc1ccc2nc(NS(=O)(=O)c3cccs3)sc2c1 1.43%
CC1(C(=O)Nc2nc3ccccc3s2)CC1(Br)Br (stereo unspecified) 9.49%
C/C(=N/NS(C)(=O)=O)c1ccc2ccccc2c1 -0.76%
CC(C)C(=O)Nc1cccc(-c2cnc3ccccc3n2)c1 -1.56%
O=C(NNC(=O)C1CC1c1ccccc1)Nc1ccccc1 (stereo unspecified) 1.51%
Cc1cc(N2CCOCC2)n2cc(-c3ccccc3)nc2n1 1.5%
Cc1cc(N2CCN(c3ccccc3Cl)CC2)n2cc(-c3ccccc3)nc2n1 5.23%
CCCC(=O)N/C(N)=N/c1nc(C)c2ccccc2n1 0.78%
N#CCCn1cc(CNC2CCC(O)CC2)c2ccccc21 (stereo unspecified) 2.18%
Cn1nc(SCC(=O)O)sc1=S -0.46%
Cc1ccc2cc(CN(CC3CCCO3)C(=S)NCc3ccco3)c(=O)[nH]c2c1 (stereo unspecified) 1.42%
Cc1ccc2cc(CN(Cc3ccco3)C(=S)NCC3CCCO3)c(=O)[nH]c2c1C (stereo unspecified) 2%
COc1ccc(C(=O)COC(=O)CCn2nnc(-c3cccs3)n2)cc1 1.36%
O=[N+]([O-])c1cc(C(F)(F)F)ccc1N1CCCC(O)C1 (stereo unspecified) 9.15%
NC(=O)C1CCN(c2ccc(C(F)(F)F)cc2[N+](=O)[O-])CC1 16.8%
COCC1CCN(C(=O)C2CCC(=O)N(Cc3cccc(F)c3)C2)CC1 (stereo unspecified) 2.17%
c1csc(-c2nn3c(Cn4nnc5ccccc54)nnc3s2)c1 26.6%
c1ccc2c(c1)ncn2Cc1nnc2sc(-c3ccncc3)nn12 -0.84%
Clc1cccc(-c2nn3c(Cn4cnc5ccccc54)nnc3s2)c1 34%
c1cncc(-c2nn3c(Cn4cnc5ccccc54)nnc3s2)c1 15.6%
c1ccc(Cc2nn3c(Cn4cnc5ccccc54)nnc3s2)cc1 5.56%
c1ccc2c(c1)nnn2Cc1nnc2sc(-c3ccncc3)nn12 1.65%
Cc1ccc[n+](C(C)C(=O)Nc2ccc(C)c([N+](=O)[O-])c2)c1 (stereo unspecified) 0.22%
COc1cccc(NC(=O)CNc2cc(S(=O)(=O)N3CCOCC3)ccc2N2CCCC2)c1 -0.7%
CC(C)(C)CC(=O)NC(=S)NCc1ccccc1 5.07%
CC(C)(C)C(=O)NC(=S)NCCc1ccccc1 2.62%
COc1ccc(/C(C)=N/OCC(=O)N=Nc2c(O)[nH]c3ccc(Br)cc23)cc1 4.9%
O=C(Nc1ccc(F)cc1F)C1CC(=O)N(Cc2ccccc2)C1 (stereo unspecified) 0.74%
CCc1c(C)nc2ncnn2c1N1CCC(C(=O)NCc2cccs2)CC1 11%
O=C(NC(=S)NNC(=O)c1ccccc1O)c1cccc([N+](=O)[O-])c1 16.2%
C=CCN1CC(c2nc3ccccc3n2CCOc2ccccc2)CC1=O (stereo unspecified) 0.6%
CCn1c(C2CC(=O)N(Cc3ccccc3)C2)nc2ccccc21 (stereo unspecified) 1.99%
Cn1c(SCC(=O)NC2CCCC2)nnc1-c1ccncc1 0.88%
COc1ccc(C(=O)Nc2cccc(C(=O)N3CCCCC3)c2)cc1 3.16%
Cc1ccccc1Nc1nc(N)nc(COC(=O)c2cccn2C)n1 4.72%
CCc1ccccc1Nc1nc(N)nc(COC(=O)c2c(C)noc2C)n1 3.24%
Cc1cc(C)nc(-n2nc(C)c(Oc3ccccc3O)c2C)n1 1.29%
Cc1nn(-c2ccccn2)c(C)c1Oc1ccccc1O 0.08%
CCC(=O)c1ccc(OCC(=O)N(C)CC(=O)Nc2cccc(F)c2)cc1 -0.9%
CC(=O)Nc1ccc2c3c(cccc13)CC2 3.08%
Cc1cccc(NC(=O)[C@H](Cc2c[nH]c3ccccc23)NC(=O)[C@@H]2Cc3ccccc3CN2)c1 3.9%
COc1ccc(NC(=O)[C@H](Cc2c[nH]c3ccccc23)NC(=O)[C@@H]2Cc3ccccc3CN2)cc1 1.35%
Cc1cc(N2CCOCC2)nc2ccc(NC(=O)CCC(=O)N3CCN(c4ccccc4F)CC3)cc12 13.8%
CC(NC(=O)COc1ccc(Br)cc1)C(=O)O (stereo unspecified) 0.8%
CN1CCN(C2=NC(=O)/C(=C/c3ccccc3OS(=O)(=O)c3ccccc3)S2)CC1 1.12%
O=C1N=C(N2CCOCC2)S/C1=C\c1ccc(OS(=O)(=O)c2ccccc2)cc1 0.11%
CC(=O)N1c2ccccc2N(Cc2ccc(C)cc2C)C(=O)C1(C)C 5.65%
Cc1cc(C)nc(NC(=O)c2c(F)c(F)c(F)c(C(=O)Nc3cc(C)cc(C)n3)c2F)c1 -2.23%
CCC(=O)N1CCN(c2cc3c(cc2F)c(=O)c(C(=O)O)cn3CC)CC1 0.7%
CCn1cc(C(=O)O)c(=O)c2cc(F)c(N3CCN(C(=S)NC(=O)c4ccccc4)CC3)cc21 -1.03%
CCn1cc(C(=O)NCc2ccncc2)c(=O)c2cc(F)c(N3CCN(C(=O)c4ccco4)CC3)cc21 4.28%
CCn1cc(C(=O)NCc2ccco2)c(=O)c2cc(F)c(N3CCN(C(=O)c4ccco4)CC3)cc21 0.76%
COc1ccccc1C1CCCN1Cc1nc(-c2cc3c(cc2Cl)OCO3)oc1C (stereo unspecified) 1.45%
CCOc1ccccc1-c1nc(CN2CCCC2c2nccs2)c(C)o1 (stereo unspecified) 5.15%
COCc1ccc(CN2CCCC(CO)(Cc3ccccc3C)C2)o1 (stereo unspecified) -0.94%
CCOC(=O)c1cnc(Cc2ccccc2)[nH]c1=O 1.25%
N#Cc1nc(COc2ccccc2Cl)oc1N1CCCC1 40.5%
Cc1c(C(=O)O)oc2ccc3c(c12)C(O)CC(C)(C)O3 (stereo unspecified) 1.72%
O=C(O)c1cc(C2CC2)nn1-c1ccccc1 -0.32%
CCc1ccccc1NC(=O)CNC(=O)c1cc(C2CC2)nn1-c1ccccc1 -0.83%
CCc1ccccc1NC(=O)CN(C)C(=O)c1cc(C2CC2)nn1-c1ccccc1 0.49%
CN(CC(=O)Nc1ccccc1Cl)C(=O)c1cc(C2CC2)nn1-c1ccccc1 1.34%
CCN(CC(=O)Nc1c(F)cccc1F)C(=O)C1CCN(C(=O)Nc2ccccc2)CC1 0.36%
O=C(NC1CCCC1)C1CC(=O)N(c2ccccc2)C1 (stereo unspecified) 1.22%
CS(=O)(=O)c1ccc(C(=O)OCC(=O)Nc2cccc(S(=O)(=O)N3CCCC3)c2)cc1 1.77%
O=C(CSc1nccn(-c2ccc(Br)cc2)c1=O)Nc1ccccc1F 0.04%
CSc1nc(Oc2ccc(C)cc2)cc(C(F)(F)F)n1 0.19%
CCNC(=S)N1CCN(c2nc(-c3ccc(F)cc3)cs2)CC1 2.45%
O=C(c1ccc(-c2ccccc2Cl)o1)N1CCN(S(=O)(=O)c2cccs2)CC1 0.24%
CCOC(=O)[C@H]1[C@H]2COc3cc(OC)ccc3[C@@H]2N2C(=O)CN(Cc3ccc(OC)cc3)C(=O)[C@@]12C 2.03%
COc1ccc(NC(=S)NCCN2CCC(C)CC2)cc1Cl -1.89%
CC(C)OCCCNC(=O)c1ccc2c(c1)NC(=O)c1ccccc1S2 3.89%
COc1ccc2occ(C(C)=O)c2c1 0.49%
COc1ccc(C(=O)c2coc3ccc(OC(C)=O)cc23)cc1 4.53%
